Among the data in PubChem BioAssay (NCI) are growth values, retold here.

Test systems include NCI-H23 lung; NCI-H226 lung; NCI-H322M lung; HOP-62 NSCLC; NCI-H460 lung; HOP-92 NSCLC; NCI-H522 lung; A549/ATCC NSCLC; 786-0 renal; COLO 205 colon; DU-145 prostate; K-562 leukemia; MALME-3M melanoma; MDA-MB-231 breast; RXF 393 renal; SF-268 CNS; SF-295 CNS; SF-539 CNS; UACC-257 melanoma; M14 melanoma.
Experiment in all cases: NCI-60 one-dose screen, 48 h (100 = growth as untreated, 0 = no growth, -100 = all killed)
Common to all, as to settings: 10 µM unless noted

The structures appear in SMILES notation. About 83,000 compounds went through this panel and 20% of them were active in at least one assay; those are over-represented in the sample as a whole.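 Growth was measured after 48 h exposure to one concentration of compound in 96-well plates. Values under 10 count as active.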 Unmarked numbers belong to inactive results. Calls of active or inactive are those of the source.

In the case of `Cc1ccc(-c2nn(CC(=O)N3CCOCC3)c(N)c2C#N)cc1`, the growth is 100% in the experiment with NCI-H23 lung; 102% in the experiment on NCI-H226 lung; 110% in the experiment with NCI-H322M lung; 108% in the experiment on HOP-62 NSCLC; 106% in the experiment with NCI-H460 lung; 111% in the experiment on HOP-92 NSCLC. Moreover, the growth with NCI-H522 lung is 101%; with A549/ATCC NSCLC it was 95.8%; in the experiment on 786-0 renal, 100%; in the experiment with COLO 205 colon it was 122%; in the experiment with DU-145 prostate, 111%; with K-562 leukemia, 99.8%. The growth is 104% with MALME-3M melanoma; 108% in the experiment with MDA-MB-231 breast; 110% with RXF 393 renal; 99% with SF-268 CNS; 102% in the experiment on SF-295 CNS; 99.2% with SF-539 CNS. The growth with UACC-257 melanoma is 107%; in the experiment on M14 melanoma, 104%.

In the case of `Cc1c(C(=O)C(SC(=S)N2CCOCC2)SC(=S)N2CCOCC2)nnn1-c1ccc([N+](=O)[O-])cc1`, the growth is 108% with NCI-H23 lung; 89.4% with NCI-H226 lung; 98.7% with NCI-H322M lung; 94.5% in the experiment with HOP-62 NSCLC; 98.8% in the experiment on NCI-H460 lung; 92.9% with HOP-92 NSCLC. Further, the growth is 80.3% in the experiment with NCI-H522 lung; 96.5% in the experiment with A549/ATCC NSCLC; 98.6% in the experiment with 786-0 renal; 86.5% with COLO 205 colon; 109% in the experiment with DU-145 prostate; 74.7% in the experiment with K-562 leukemia. The growth in the experiment on MALME-3M melanoma was 93.7%; in the experiment with MDA-MB-231 breast it was 101%; in the experiment on RXF 393 renal it was 105%; with SF-268 CNS, 104%; in the experiment with SF-295 CNS, 96.5%; in the experiment on SF-539 CNS it was 101%. The growth in the experiment with UACC-257 melanoma was 93.2%; with M14 melanoma, 89.8%.

For `Cc1cc(=O)oc2cc(Oc3nc(-c4ccccc4)cn4c(-c5ccccc5)cnc34)ccc12`, the growth with NCI-H23 lung was 62.4%; in the experiment on NCI-H226 lung, 44.6%; with NCI-H322M lung, 86%; in the experiment on HOP-62 NSCLC, 68.7%; with NCI-H460 lung, 64%; in the experiment on HOP-92 NSCLC it was 22.4%. The growth with NCI-H522 lung was 47.1%; in the experiment on A549/ATCC NSCLC, 56.1%; in the experiment on 786-0 renal, 67.3%; in the experiment on COLO 205 colon it was 70.5%; in the experiment with DU-145 prostate, 68%; in the experiment with K-562 leukemia, 61.8%. In addition, the growth in the experiment on MALME-3M melanoma is -9.77% (active); with MDA-MB-231 breast, 50.4%; with RXF 393 renal, 28.3%; with SF-268 CNS, 64.4%; in the experiment on SF-295 CNS, 54.2%; with SF-539 CNS, 54.6%. Moreover, the growth was 65.7% in the experiment with UACC-257 melanoma and 67.7% with M14 melanoma.

Regarding `COc1ccc(-c2cn(Cc3ccc4c(Br)cc(Br)c(O)c4n3)nn2)cc1`, the growth was 95.5% with NCI-H23 lung; 101% in the experiment on NCI-H226 lung; 100% with NCI-H322M lung; 98.4% in the experiment on HOP-62 NSCLC; 105% with NCI-H460 lung; 80.3% with HOP-92 NSCLC. In addition, the growth was 58.5% with NCI-H522 lung; 98.7% with A549/ATCC NSCLC; 104% in the experiment with 786-0 renal; 107% with COLO 205 colon; 89.7% in the experiment on DU-145 prostate; 39.1% in the experiment on K-562 leukemia. Further, the growth was 82.7% in the experiment with MALME-3M melanoma; 93.9% in the experiment on MDA-MB-231 breast; 91.8% in the experiment on RXF 393 renal; 91.3% in the experiment on SF-268 CNS; 104% with SF-295 CNS; 101% in the experiment with SF-539 CNS. In addition, the growth in the experiment on UACC-257 melanoma is 87.9%; with M14 melanoma it was 83.3%.

Take `CC/C(=C(/c1ccc(Cl)cc1)c1ccc(OCCN2CCCC2)cc1)c1ccccc1`: the growth is 62% with NCI-H23 lung; 93.9% with NCI-H226 lung; 93.4% in the experiment with NCI-H322M lung; 99% in the experiment on HOP-62 NSCLC; 12.3% with NCI-H460 lung; 57.5% in the experiment with HOP-92 NSCLC. For the same compound, the growth in the experiment with NCI-H522 lung was 83%; with A549/ATCC NSCLC, 43.5%; in the experiment on 786-0 renal, 43.6%; in the experiment on COLO 205 colon, -25.3% (active); with DU-145 prostate, 80.4%; in the experiment with K-562 leukemia it was 4.31% (active). In addition, the growth in the experiment on MALME-3M melanoma is 68.8%; in the experiment on MDA-MB-231 breast, 73.6%; with RXF 393 renal, 55.2%; in the experiment on SF-268 CNS, 73.3%; with SF-295 CNS, 79%; in the experiment with SF-539 CNS it was 74.8%. For the same compound, the growth in the experiment on UACC-257 melanoma is 74%; in the experiment with M14 melanoma, 37.1%.

Consider `COC1=C(OC)C(=O)C(CCCCCCCCCCO)=C(C)C1=O`, for which the growth with NCI-H23 lung was 35.2%; in the experiment with NCI-H226 lung, 96.6%; with NCI-H322M lung it was 112%; in the experiment on HOP-62 NSCLC it was 86.4%; in the experiment on NCI-H460 lung, 98.8%; in the experiment with HOP-92 NSCLC, 76.6%. The growth with NCI-H522 lung was 63.7%; in the experiment with A549/ATCC NSCLC it was 96%; with 786-0 renal, 83.3%; in the experiment on COLO 205 colon, 102%; in the experiment on DU-145 prostate it was 72%; in the experiment with K-562 leukemia, 45.7%. Also, the growth in the experiment with MALME-3M melanoma is 87%; with MDA-MB-231 breast, 42%; in the experiment with RXF 393 renal, 64%; in the experiment on SF-268 CNS it was 64.2%; with SF-295 CNS it was 77.8%; with SF-539 CNS, 74%. The growth is 46% in the experiment on UACC-257 melanoma and 92.7% in the experiment with M14 melanoma.

In the case of `CCOC(=O)C1=C(C)N(C)C(=O)N(C)C1c1ccccc1` (stereo not given), the growth was 96.7% with NCI-H23 lung; 93.3% in the experiment with NCI-H226 lung; 98.6% in the experiment on NCI-H322M lung; 81.7% with HOP-62 NSCLC; 101% in the experiment with NCI-H460 lung; 78.5% in the experiment with HOP-92 NSCLC. The growth was 86.9% in the experiment with NCI-H522 lung; 104% in the experiment on A549/ATCC NSCLC; 100% in the experiment on 786-0 renal; 98.5% with COLO 205 colon; 107% in the experiment on DU-145 prostate; 82.2% in the experiment on K-562 leukemia. In addition, the growth was 87.2% in the experiment with MALME-3M melanoma; 97.3% in the experiment with MDA-MB-231 breast; 105% with RXF 393 renal; 108% in the experiment on SF-268 CNS; 90.6% in the experiment with SF-295 CNS; 91.4% with SF-539 CNS. The growth is 92.5% in the experiment on UACC-257 melanoma and 94.2% with M14 melanoma.

For `C=C(c1ccc(C(=O)O)c(F)c1)c1cc2c(cc1C)C(C)(C)C=CC2(C)C`, the growth in the experiment with NCI-H23 lung was 76.2%; in the experiment with NCI-H226 lung, 65.5%; in the experiment with NCI-H322M lung it was 90.7%; in the experiment on HOP-62 NSCLC it was 70%; in the experiment with NCI-H460 lung, 82.1%; in the experiment with HOP-92 NSCLC, 62.4%. The growth with NCI-H522 lung is 61.5%; in the experiment on A549/ATCC NSCLC, 38.1%; with 786-0 renal it was 89.2%; in the experiment on COLO 205 colon it was 107%; in the experiment with DU-145 prostate, 94.7%; in the experiment on K-562 leukemia, 73.9%. The growth in the experiment with MALME-3M melanoma is 54.4%; in the experiment with MDA-MB-231 breast, 88%; in the experiment with RXF 393 renal, 96.9%; with SF-268 CNS, 74.3%; with SF-295 CNS it was 66.5%; in the experiment on SF-539 CNS it was 72.2%. In addition, the growth in the experiment with UACC-257 melanoma was 80.5%; in the experiment with M14 melanoma it was 91.1%.
